Compounds with a hit are over-represented: about 2.7% of the library has one in this group of screens.
A549 viability = counter-screen for Nrf2 inhibitors: cytotoxicity in A549 cells | A549 ARE-Fluc cells, CellTiter-Fluor viability, 18-24 h | Potency, µM (top dose mostly 46 µM), hits mostly inhibitors | hit rate 0.16% among 390,000 | AID 504648
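A549 ARE-Fluc cells in 5% FBS OPTI-MEM, 5000 cells/well, rested 2 h then exposed to compounds in concentration-response for 18-24 h at 37 °C. Viability by CellTiter-Fluor fluorescence (Ex 405/Em 525) after 30 min; luciferase luminescence (BugLite, 15 min, RT) read afterwards.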
Nrf2 inh = Nrf2 pathway inhibition | A549 ARE-Fluc reporter, luciferase luminescence, 18-24 h | Potency, µM (top dose mostly 46 µM), hits mostly inhibitors | hit rate 2.1% among 360,000; also: nearly all actives have a fitted effect of over 60% in size
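Quantitative HTS in A549 cells stably bearing an antioxidant response element-firefly luciferase construct. Inhibition of Nrf2-driven transcription was scored by luminescence after 18-24 h of compound exposure at 37 °C.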
Nrf2 ARE act = activates Nrf2 signaling. AREc32 ARE-luciferase reporter (MCF7-derived line), luminescence, 24 h. Potency, µM (titrated, usually from 46.1 µM), hits mostly activators. hit rate 0.31% among 410,000. AID 624171; also: nearly all actives have a fitted effect of over 65% in size
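AREc32 cells carrying an ARE-driven firefly luciferase, 1000 cells/well in OPTI-MEM with 5% FBS, dosed after overnight attachment and incubated 24 hr at 37 deg C. Steady-Glo luminescence read after 30 min at RT.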
12-LOX inh = blocks human arachidonate 12S-lipoxygenase; purified 12hLO, xylenol orange hydroperoxide absorbance; AID 1671190; P18054; hit rate 1.1% among 580,000; Potency, µM (titrated, usually from 108 µM), usual class: inhibitors
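Purified human 12hLO (150 nM final) in 25 mM Hepes, 0.01% Triton X-100, pH 7.0 was preincubated 15 min at room temperature with compound. Then 40 uM arachidonic acid was added, 30 min. Hydroperoxide was read by Fe-XO absorbance ratio 573/405 nm.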
LDHA inh = inhibitors of human lactate dehydrogenase A | AID 1347041 | activity change, % (values are at about 110 or 230 µM) | P00338 | purified LDHA, NADH/diaphorase-resazurin fluorescence; hits give low values | hit rate 0.15% among 480,000; in the data active = activity change below about -30%; inconclusive = mostly about -25% to -30%
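Human LDH5 (2 nM) was incubated with 0.06 mM NADH and 0.2 mM pyruvate for 5 min at room temperature in Tris pH 7.4. Remaining NADH was coupled through diaphorase/resazurin, and resorufin fluorescence was read at 0 and 20 min.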
mIDH1 inhibitor = human IDH1 R132H inhibition. AID 602179. Potency, µM (top dose mostly 76.6 µM), actives largely listed as inhibitors. hit rate 0.093% among 390,000. IDH1-R132H enzyme, NADPH consumption, diaphorase/resazurin fluorescence; also: nearly all actives have a fitted effect of over 65% in size
Target sequence (O75874 whole entry R132H, stated change not applied): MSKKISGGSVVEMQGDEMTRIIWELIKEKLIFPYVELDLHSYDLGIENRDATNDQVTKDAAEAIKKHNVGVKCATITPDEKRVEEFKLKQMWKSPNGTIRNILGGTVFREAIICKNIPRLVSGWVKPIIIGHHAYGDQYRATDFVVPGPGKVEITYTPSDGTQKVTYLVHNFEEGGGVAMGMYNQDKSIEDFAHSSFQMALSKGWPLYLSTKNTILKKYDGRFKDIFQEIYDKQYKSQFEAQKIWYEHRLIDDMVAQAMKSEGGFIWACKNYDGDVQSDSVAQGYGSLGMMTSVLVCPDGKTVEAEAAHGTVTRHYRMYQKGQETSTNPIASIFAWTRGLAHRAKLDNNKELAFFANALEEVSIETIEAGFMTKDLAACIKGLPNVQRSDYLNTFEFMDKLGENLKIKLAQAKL
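IDH1-R132H (0.5 ug/mL dispensed) in pH 7.5 Tris buffer was preincubated 30 min with compound, then given a substrate mix of 0.016 mM NADPH and 2 mM alpha-KG for 80 min at room temperature; remaining NADPH was read by diaphorase/resazurin fluorescence.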
A number is an active result; – = inactive; ? = inconclusive; · = no result given; ! = a repeat was not active; [ ] = another dose, or the depositor's remark. Unless noted, calls follow the shape of the dose curve; as a rule, active = well fitted curve in the direction sought with a large enough effect; inconclusive = small, poorly fitted or top-dose-only effect, or another doubt; inactive = no such curve, though single readings can be large; an effect the other way counts as inactive or inconclusive.

SMILES	A549 viability	Nrf2 inh	Nrf2 ARE act	12-LOX inh	LDHA inh	mIDH1 inhibitor
Cc1nc(C(=O)O)ccc1C#N	·	·	·	?	–	·
CC(C)Cn1c(N)c(C(=O)CSc2ccccc2)c(=O)n(C)c1=O	–	?	–	–	–	–
CN1CC(c2ccccc2)C2(SC(=S)N(Cc3ccco3)C2=O)C12C(=O)Nc1ccccc12 (stereo not given)	?	12µM	–	–	–	–
Cn1c(-c2ccc(Br)cc2)cnc1NCc1ccc(C#N)cc1	–	?	–	2.51µM	–	–
COc1ccc(OC)c(NS(=O)(=O)c2ccc(NC(=O)C3COc4ccccc4O3)cc2)c1 (stereo not given)	–	16µM	–	–	–	–
Cc1noc(C)c1CSCC(=O)N1CCN(c2ccc(F)cc2)CC1	–	?	–	–	–	–
COc1ccc(N2CCN(CC(O)COc3ccc(C(C)C)c(C)c3)CC2)cc1 (stereo not given)	–	–	–	16µM	–	–
COc1cc(C2c3c(-c4cc(Cl)c(C)cc4O)n[nH]c3C(=O)N2Cc2ccco2)ccc1O (stereo not given)	·	·	·	?	–	·
CC(=O)c1cccc(NC(=O)CN2C(=O)NC3(CCC(C)CC3)C2=O)c1 (stereo not given)	·	·	·	–	·	·
O=C(CN1C(=O)CCC1=O)Nc1ccc(Br)cc1	–	?	–	44.7µM	–	–
CCCCNc1ncnc2oc(-c3ccco3)c(-c3ccco3)c12	–	20.6µM	·	·	–	·
Nc1nc(O)c(Sc2ccccc2[N+](=O)[O-])c(=O)[nH]1	?	–	–	?	-52	–
CCCC(NC(C)=O)C12CC3CC(CC(C3)C1)C2 (stereo not given)	·	·	·	–	–	·
Cc1ccc(C(=O)NNC(=S)Nc2ccccc2)cc1	·	·	·	?	–	·
O=C(O)C1=C[C@H](c2ccc(Br)cc2)C[C@H](OCCCCO)O1	–	–	–	35µM	–	–
C=CCn1c(-c2ccc3ncccc3c2)n[nH]c1=S	–	?	–	28.2µM	–	–
CCOC(=O)N1CCC(NS(=O)(=O)c2ccc(NC(C)=O)c(Cl)c2)CC1	–	12µM	–	–	–	–
CN(Cc1ccccc1)Cc1nc2c(c(=O)n(C)c(=O)n2C)n1Cc1ccc(Cl)cc1	·	15µM	–	?	–	–
O=C(C1CCCN(Cc2ccc(Cl)cc2)C1)N1CCCCC1 (stereo not given)	–	–	–	0.631µM	–	–
S=C(Nc1cccc2ccccc12)Nc1cccc2ccccc12	–	–	–	–	–	–
O=C(Nc1ccn(Cc2c(F)c(F)cc(F)c2F)n1)c1ccc(COc2ccccc2Cl)cc1	–[1.84 µM]	20.6µM	–	–	–	–
CCn1c(CNC(=O)COc2ccc(C(C)C)cc2)nnc1SCC(=O)Nc1ccccc1C(C)C	–	16.4µM	–	–	–	–
c1ccc(CSc2ncnc3c2oc2ccccc23)cc1	–	?	–	–	–	–
COc1ccc(CNc2ncnc3sccc23)cc1	–	10µM	–	–	–	–
O=C(c1ccc(Cl)c(Cl)c1)N1CCC(=O)N(C(COCc2cccc(C(F)(F)F)c2)Cc2ccccc2)CC1 (stereo not given)	?	21µM	–	?	–	–
SMILES	A549 viability	Nrf2 inh	Nrf2 ARE act	12-LOX inh	LDHA inh	mIDH1 inhibitor
CCn1cc(S(=O)(=O)c2ccc(OC)cc2)c(=O)c2cc(F)c(N3CCC(C)CC3)cc21	–	16µM	–	–	–	–
CC(=O)Nc1ccc(CN2CC3CCC(C2)N3c2ccc(C(F)(F)F)cc2)cc1	·	·	·	–	·	·
Cc1ccc(N=CC=C2OC(C)(C)C(C)(C)O2)cc1	–	–	–	35.5µM	–	–
C(=C\c1ccccc1)/C=N/Nc1nc2ccccc2s1	–	?	–	–	–	–
CCCN(CCC)c1nc(-c2ccccc2F)nc2ccccc12	–	–	–	–	–	–
O=C(Nc1nccs1)c1cc(-c2ccco2)nc2ccccc12	–	–	?	45µM	–	–
O=C(c1cc(Cl)ccc1Cl)N1CCOc2ccccc21	·	·	·	–	–	·
O=C(Nc1ccccc1O)c1ccc(NS(=O)(=O)c2cccc3cccnc23)cc1	–	–	11.2µM	–	–	–
COc1ccc(/C=C/c2nc(C#N)c(NCc3ccc4c(c3)OCO4)o2)cc1OC	·	·	·	–	–	·
Cc1ccc(CNC(=O)N2CCC(Cc3ccc(C(=O)NC4CC4)cc3)CC2)cc1	·	·	·	–	·	·
CC(=O)c1c(NC(=O)c2ccccc2)[nH]c(-c2ccccc2)nc1=S	–	–	–	40µM	–	–
N#CC(C#N)=C1NC(N)=C(C#N)C(c2ccccc2)=C1C#N	·	·	·	6.3µM	·	·
c1ccc(N=Nc2cn[nH]c2-c2ccco2)cc1	–	–	10µM	–	–	–
Cc1noc(C)c1C(=O)N1CCN(c2ccc(OCc3ccccc3)cc2)CC1	–	21µM	–	–	–	–
COc1cc(CN2CCN(S(=O)(=O)c3ccccc3)CC2)cc(OC)c1O	–	–	–	–	–	–
O=C(CN1CCCC1)Nc1nnc(-c2cccs2)s1	–	?	11µM	–	–	–
O=C(NC1(c2ccccc2)CCC1)c1cnc(-c2ccccc2)nc1	·	·	·	?	–	·
Cc1cccc(NC(=O)c2ccc(Cn3nc(N4CCN(c5ccccc5)CC4)ccc3=O)o2)c1C	?	20.6µM	–	?	–	–
Cc1ccc(OCCn2c(NC(=O)c3ccco3)nc3ccccc32)cc1	–	–	–	–	–	–
C[C@H]1COC(=O)[C@H](NC(=O)OCC2c3ccccc3-c3ccccc32)C/C=C\C[C@H](CC(=O)N(CCO)Cc2ccccc2)C(=O)N1	–	–	–	40µM	–	–
COc1ccc(S(=O)(=O)NC[C@H]2O[C@@H](CO)[C@@H](O)[C@H]2N2CCN(c3ccccn3)CC2)cc1	·	·	·	–	·	·
CCCCCN1CCN(c2nc3c(c(=O)[nH]c(=O)n3C)n2Cc2ccc(Cl)cc2Cl)CC1	·	·	·	–	–	·
O=C(CN(Cc1cccs1)CC1CCCO1)Nc1cccc(F)c1 (stereo not given)	·	·	·	–	–	·
CCOc1ccc(CCNC(=O)c2cc3c(-c4ccccc4F)nn(C)c3s2)cc1OCC	–	18.4µM	–	–	–	–
O=C(/C=C/c1cc2ccccc2nc1N1CCOCC1)c1cccc(O)c1	·	·	·	15.8µM	–	·
SMILES	A549 viability	Nrf2 inh	Nrf2 ARE act	12-LOX inh	LDHA inh	mIDH1 inhibitor
CCC(CC)c1nnc(NC(=O)c2cccc(S(=O)(=O)N3CCc4ccccc43)c2)s1	–	20.6µM	–	–	–	–
COc1ccccc1N1CCN(C(=O)c2cc3cc(F)ccc3[nH]2)CC1	–	?	–	–	–	–
Cc1cnc(C2CCC2)n1CC1CCN(C(=O)NC2CCCCC2)CC1	·	·	·	–	·	·
Clc1c(-c2ccccc2)nc2ccccn12	–	?	11.2µM	–	–	–
O=Cc1cccc2c1OCCO2	·	·	·	7.1µM	–	·
COc1ccc2c(C)c(CC(=O)N3CCCCC3)c(=O)oc2c1	·	·	·	–	–	·
Cc1ccc(S(=O)(=O)C(NC(=O)c2ccccc2)=C(Cl)Cl)cc1	?	–	?	–	–	–
O=C(c1cc2ccccc2oc1=O)N(Cc1cccc(Cl)c1)Cc1ccco1	·	·	·	–	–	·
CCNC(=O)NC(=O)COC(=O)c1ccc(COc2ccc3c(C)cc(=O)oc3c2)cc1	·	·	·	–	–	·
